High-throughput results: PubChem, National Center for Advancing Translational Sciences (NCATS)
S2 tox = reduces viability in counter-screen for ATXN expression inhibitors. Potency, µM (doses to about 56.7 µM), actives largely listed as cytotoxic. S2 cells (HEK-293 line with an ATXN2-luciferase reporter) viability, CellTiter-Fluor protease fluorescence, 24 h. hit rate 0.49% among 400,000; note: nearly all actives have a fitted effect of over 40% in size
TGFb inhibitor = inhibitors of TGF-b signaling; HepG2 CAGA-GFP TGF-b/SMAD3 reporter, GFP fluorescence, 18 h; TGF-beta stimulated, 500 pg/mL final; Potency, µM (doses to about 46.1 µM), hits mostly inhibitors; hit rate 1.2% among 410,000; AID 588855; note: nearly all actives have a fitted effect of over 65% in size
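Smad-responsive CAGA-GFP expression was quantified in HEPG2 cells exposed to compounds and 500 pg/mL final TGF-beta for 18 h at 37 degrees C; unstimulated wells defined full inhibition.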
IL-1B inflam inh = blocks inflammasome-driven IL-1 beta release. AID 743279. hit rate 4.7% among 360,000. activity change, % at 57.5 µM. THP-1 LPS/ATP IL-1B secretion, AlphaLISA, 16 h; stronger effect = lower value; in the data active = activity change below about -50%; inconclusive = mostly about -30% to -49%
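Secreted IL-1B measured by AlphaLISA bead assay after 16 h compound exposure of THP-1 cells; compounds (final up to 57.5 uM) added 1 h before LPS (250 ng/mL) and ATP (1.25 mM) stimulation; lower signal means less secretion.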
ATXN2 expr inh = inhibitors of ATXN2 expression. HEK-293 ATXN2-luciferase reporter, luminescence, 24 h. hit rate 0.72% among 360,000. Potency, µM (top dose mostly 57 µM), most hits filed as inhibitors; note: nearly all actives have a fitted effect of over 55% in size
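ATXN2-luciferase reporter cells (luciferase flanked by upstream and downstream ATXN2 gene portions) were treated 24 h at 37 °C with compounds at up to 57 uM. SteadyGlo luminescence gave expression; GF-AFC fluorescence gave viability.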
HepG2 viability = HepG2 cytotoxicity, counter-screen for TGF-b inhibitors; HepG2 CAGA-GFP viability, ATP luminescence, 18 h; Potency, µM (doses to about 46.1 µM), usual class: cytotoxic; hit rate 0.76% among 410,000
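CellTiter-Glo luminescence gave cytotoxicity after 18 hours at 37 degrees C. The cells were HepG2 CAGA-GFP in 1% FBS DMEM, stimulated with 500 pg/mL TGF-beta after compound addition. %Activity was normalised to no-cell wells (complete cell-killing) and DMSO (no toxicity), and curves were fitted and classified.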
A number is an active result; i = inactive; ? = inconclusive; nt = no result shown; ! = a repeat was not active; [ ] = another dose, or the depositor's remark. An excerpt weighted towards active compounds, which were near 5.7% of everything screened. Unless noted, calls come from the whole dose curve; as a rule, active = well fitted curve in the direction sought with a large enough effect; inconclusive = small, poorly fitted or top-dose-only effect, or another doubt; inactive = no such curve, though single readings can be large; an effect the other way counts as inactive or inconclusive.

SMILES | S2 tox | TGFb inhibitor | IL-1B inflam inh | ATXN2 expr inh | HepG2 viability
COc1cc(NC(=O)c2ccccn2)cc(OC)c1OC | i | i | i | nt | i
CCOc1cc(/C=C/C(=O)c2ccc(O)cc2)ccc1OCC(=O)N(C)C | ? | i | -103 | i | i
Cc1ccc2c(c1)c1c(c(=O)n(-c3cccc(Cl)c3)c(=O)n1CC(=O)NCCC1=CCCCC1)n2C | i | i | nt | i | i
CCCCCc1cc(O)c2c(C)cc(=O)oc2c1 | ? | i | i | ? | i
CC(=O)N[C@H]1[C@H]([C@H](O)[C@H](O)CO)OC(C(=O)O)=C[C@@H]1N=C(N)N | i | nt | nt | i | nt
CCNC(=S)N/N=C(\C)c1cc2ccccc2o1 | i | ? | -52 | i | i
COc1ccc(OC)c(/C=C2\SC(N3CCCC(C)C3)=NC2=O)c1 (stereo unspecified) | i | i | -59 | i | i
CN(/N=C/c1cc(Br)cc(Br)c1O)c1cccc(C(F)(F)F)n1 | nt | ? | i | ? | 3.16µM
C#CC[N+]1(CC#Cc2ccccc2)CCCCC1 | ? | ? | i | i | i
C#C[C@]1(O)CC[C@H]2[C@@H]3CCc4cc(OC5CCCC5)ccc4[C@H]3CC[C@@]21C | 32µM | i | i | ? | i
O=C1ON=C(c2ccccc2)/C1=C/c1ccco1 | i | i | i | i[11.3 µM] | i
CCN(CC)c1ccc(/C=C/c2sc3ccccc3[n+]2CCCCI)cc1 | nt | 13µM | nt | nt | i
COc1cccc(CNC(=O)c2cc(C3CC3)nc3c2cnn3C(C)C)c1 | i | i | -53 | i | i
O=C(Nc1nc(-c2ccc3c(c2)OCCO3)cs1)c1ccc(S(=O)(=O)N2CCCCC2)cc1 | i | ? | -78.9 | i | i
Cc1ccc(C(=O)N(Cc2ccc(N(C)C)cc2)CC2CCCO2)cc1 (stereo unspecified) | nt | i | nt | nt | i
O=C(CCl)Nc1ccccc1Sc1ccccc1 | i | i | ? | i | i
O=C(C=Cc1c(C(=O)O)[nH]c2cc(Cl)cc(Cl)c12)Nc1ccccc1 | nt | nt | nt | i | nt
CCOC(=O)N1CCN(C(=O)c2ccc3c(Cl)c4c(nc3c2)CCCC4)CC1 | i | ? | -51 | i | i
CCCCNC(=O)C[C@@H]1C[C@@]2(C(=O)OC)CC(C)(C)CC=C2N(Cc2ccc3c(c2)OCO3)C1=O | nt | nt | i | nt | nt
COc1ccccc1/C=C/CN1CCCC(CO)(CCc2ccccc2)C1 (stereo unspecified) | i | i | -94 | i | i
CNc1ccc(Br)cc(C(=O)/C=C/c2cccc(OC)c2)c1=O | nt | ? | -100.9 | ? | i
CN(CCNC(=O)c1c[nH]c2c1ccc1ccccc12)CCNC(=O)c1c[nH]c2c1ccc1ccccc12 | 35µM | 13µM | i | ? | i
O=C(O)CCc1ccc(-c2cccs2)n1CC1CCCO1 (stereo unspecified) | i | i | i | i | i
COc1ccc(Cn2c(-c3ccc(C)cc3)c[n+]3ccccc23)cc1 | ? | ? | i | 16.8µM | i
COc1cccc(CNC(=O)Cn2cc3c(n2)-c2c(oc(C(=O)N4CCCC4)c2C)CC3)c1OC | nt | ? | nt | nt | i
SMILES | S2 tox | TGFb inhibitor | IL-1B inflam inh | ATXN2 expr inh | HepG2 viability
COc1ccccc1N1CCN(c2ncnc3c2cnn3-c2cc(Cl)ccc2C)CC1 | i | i | nt | ? | i
CCOc1ccc(NC(=O)CSc2oc(-c3ccco3)nc2S(=O)(=O)c2ccc(Cl)cc2)cc1 | i | i | nt | i | i
N=c1n(CCN2CCCCC2)c2ccccc2n1CC(O)COc1ccccc1 (stereo unspecified) | 25µM! | 11µM! | -56 | ? | i
CCCOc1ccc(CNC(=O)Cn2cc3c(n2)-c2c(oc(C(=O)N4CCOCC4)c2C)CC3)cc1 | nt | ? | nt | nt | i
Cc1ccc(Cn2c(SCc3ccc(C(=O)O)cc3)nc3cccnc32)cc1 | nt | ? | nt | nt | i
O=C(CNC(=O)c1ccc(S(=O)(=O)N2CCCC2)cc1)N/N=C/c1c(Cl)cccc1Cl | i | i | -58 | i | i
COc1ccc(N=C2NC(=O)CS2)c([N+](=O)[O-])c1 | i | i | i | nt | i
CCOC(=O)c1c(C)sc(-c2c(-c3ccc4c(c3)OCCO4)[nH]c3c2c(=O)[nH]c(=O)n3C)c1O | nt | i | nt | nt | i
COc1ccc(OC)c(-c2csc(NC(=O)CSc3ccc(Br)cc3)n2)c1 | i | ? | -59 | i | i
Cc1cc(C)c(NC(=O)Cn2c(=O)n(CCC(C)C)c(=O)c3cccnc32)c(C)c1 | i | i | nt | i | i
CC(=O)Nc1cccc(Oc2nc(-c3ccccn3)nc3ccccc23)c1 | ? | i | nt | ? | i
COc1ccc(N2C(=O)CS(=O)(=O)C23C(=O)N(Cc2ccccc2F)c2ccccc23)cc1Cl (stereo unspecified) | ? | i | nt | i | i
C/C(=N\NC(=O)c1ccc(N/N=C(\C)c2ccc(O)cc2)cc1)c1ccc(O)cc1 | ? | 13µM | i | nt | 11µM
COc1cccc(NC(=O)CN(C)C(=O)c2ccccc2-c2nc3ccccc3s2)c1 | i | i | i | i | i
CSCCC(NC(=O)CCC(=O)OCC(=O)[C@@]1(O)CCC2[C@@H]3CCC4=CC(=O)C=C[C@]4(C)C3[C@@H](O)C[C@@]21C)C(=O)O (stereo partly specified) | i | i | -54.8 | i | i
COc1ccc(-n2cc(CN(C)C(C)c3ccncn3)c(-c3cccc(F)c3)n2)cc1 (stereo unspecified) | i | i | -51 | ? | i
CCCN(CCC)CCNC(=O)c1cc2c(-c3ccccc3F)nn(C)c2s1 | ? | ? | -92 | ? | i
O=C(NCCN1CCCCC1)c1cc2ccccc2[nH]1 | i | i | i | i | i
CCCC(=O)OCCNc1cc(SCCC(=O)OC)c2nonc2c1[N+](=O)[O-] | i | ? | -86 | i | i
CCOC(=O)C1CCCN(C(=S)Nc2ccc(Nc3ccccc3)cc2)C1 (stereo unspecified) | i | i | -96 | i[11.3 µM] | i
O=C(N/N=C/c1ccc(O)c(Br)c1)c1cc2c(ccc3ccccc32)o1 | i | i | ? | i | i
Nc1c(C(=O)Nc2ccc(S(=O)(=O)N3CCCC3)cc2)sc2nc3ccc(OC(F)(F)F)cc3cc12 | nt | i | -96.8 | ? | 1.78µM
CC(=O)NC(c1ccc(N(C)C)cc1)c1cc(Cl)c2cccnc2c1O (stereo unspecified) | i | ? | i | nt | i
Cc1nc([N+](=O)[O-])c(C(=O)OCc2ccccc2Br)n1C | i | i | i | i | i
O=C(/C=C/c1ccccc1)Nc1ncn[nH]1 | ? | 10µM | -108 | ? | i
SMILES | S2 tox | TGFb inhibitor | IL-1B inflam inh | ATXN2 expr inh | HepG2 viability
CCCCN(C(=O)c1cc(S(=O)(=O)N2CCOCC2)ccc1F)c1c(N)n(CCCC)c(=O)[nH]c1=O | i | i | i | i | i
CCCCC(=O)O[C@]1(C(=O)CO)CC[C@H]2[C@@H]3CCC4=CC(=O)CC[C@]4(C)[C@H]3[C@@H](O)C[C@@]21C | i | i | -68.3 | i | i
CN1C(=O)CSc2ccc(NC(=O)Nc3ccccn3)cc21 | i | ? | -60.0 | i | i
Cc1ccc(CN2CCC(CNC(=O)Nc3ccc(Cl)cc3)C2)cc1 (stereo unspecified) | nt | 13µM | nt | ? | i
NS(=O)(=O)c1ccc(NC(=S)NCCc2ccccc2)cc1 | i | i | i | nt | i
COc1cccc(N2CCN(c3nc(C)c(C)c(=O)[nH]3)CC2)c1 | i | i | i | i | i
CCN(CC)C(=O)[C@H]1C[C@H](CC(=O)NCCCN(C)C)C(=O)N2CCc3c([nH]c4cc(-c5ccco5)ccc34)[C@]12C | i | i | i | i | i
O=C(O)CSc1nc2ccccc2n1-c1ccccc1 | i | i | -81 | i | i
Cc1ccc(CC(=O)Nc2ncc([N+](=O)[O-])s2)cc1 | ? | i | i | nt | i
